Laboratory results published in PubChem BioAssay.
Active and inactive are the calls of the source. Unless noted, how the calls were made is not given here.

Experiments:
[1] = A549 cell viability effects, profiling panel, calcein-AM fluorescence, 48 h, basal (AID 1162); conditions: higher = more signal; further: test concentration not given here
[2] = adipocyte viability effects, profiling panel, cell-based, 3T3-L1 adipocytes, calcein-AM fluorescence, 48 h, basal (AID 1163); conditions: 3T3-L1 adipocytes viability, higher = more signal; further: test concentration not given here
[3] = HepG2 cell viability effects, profiling panel, calcein-AM fluorescence, 48 h, basal (AID 1164); conditions: higher = more signal; further: test concentration not given here
[4] = MM1S cell viability effects, profiling panel, calcein-AM fluorescence, 48 h, basal (AID 1165); conditions: higher = more signal;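 further: viability of MM1S multiple myeloma cells under basal unstimulated conditions; test concentration not given here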
[5] = basal RPMI8226 viability, no added stimulus, profiling panel, cell-based, calcein-AM fluorescence, 48 h, PK04 Diversity Set (AID 1166); conditions: RPMI8226 myeloma viability, higher = more signal;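 further: cells grown under basal conditions without added stimulus; test concentration not given here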
[6] = basal HepG2 mitochondrial membrane potential changes, profiling panel, cell-based, JC-1 fluorescence, 24 h, 100 nL compound (AID 1167); conditions: higher = more signal; further: test concentration not given here
[7] = basal 3T3-L1 adipocyte mitochondrial potential changes, profiling panel, cell-based, JC-1 fluorescence, 3T3-L1 adipocytes, 24 h, 100 nL compound (AID 1168); conditions: JC-1 mitochondrial fluorescence, higher = more signal, called active from +8 up or from −8 down; further: test concentration not given here
[8] = basal RPMI8226 mitochondrial membrane potential changes, profiling panel, cell-based, JC-1 fluorescence, 24 h, 100 nL compound (AID 1169); conditions: RPMI8226 myeloma, JC-1 mitochondrial potential fluorescence, higher = more signal; further: test concentration not given here
[9] = basal MM1S mitochondrial membrane potential changes, profiling panel, cell-based, JC-1 fluorescence, 24 h, 100 nL compound (AID 1170); conditions: higher = more signal; further: test concentration not given here
[10] = A549 lung cancer cell viability effects, profiling panel, resazurin fluorescence, 24 h, PK04 Diversity Set (AID 1171); conditions: higher = more signal, called active from +8 up or from −8 down; further: test concentration not given here
[11] = HepG2 liver cancer cell viability effects, profiling panel, resazurin fluorescence, 24 h, PK04 Diversity Set (AID 1172); conditions: higher = more signal; further: test concentration not given here
[12] = basal S. cerevisiae growth modulation, no modifier, primary screen, OD600, strain BY4716, 24 h, basal condition (AID 1173); conditions: OD600, 24 h, higher = more signal, called active from +8 up or from −8 down
[13] = MM1S myeloma cell viability, profiling panel, resazurin fluorescence, basal, 24 h, PK04 Diversity Set (AID 1174); conditions: higher = more signal, called active from +8 up or from −8 down;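 further: MM1S multiple myeloma cell line; test concentration not given here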
[14] = biological target: Dihydroorotate dehydrogenase (quinone), mitochondrial (Plasmodium falciparum (isolate 3D7)) (UniProt Q08210); test: PfDHODH enzyme inhibitors, primary screen, biochemical, C-terminal His tag, absorbance 600 nm (AID 1175); conditions: DCIP absorbance 600 nm, higher = more signal, called active from +8 up or from −8 down;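 further: recombinant parasite enzyme with a five histidine tag at its C terminus; test concentration not given here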
Sequence of Dihydroorotate dehydrogenase (quinone), mitochondrial (Plasmodium falciparum (isolate 3D7)) (Q08210 whole entry, looked up): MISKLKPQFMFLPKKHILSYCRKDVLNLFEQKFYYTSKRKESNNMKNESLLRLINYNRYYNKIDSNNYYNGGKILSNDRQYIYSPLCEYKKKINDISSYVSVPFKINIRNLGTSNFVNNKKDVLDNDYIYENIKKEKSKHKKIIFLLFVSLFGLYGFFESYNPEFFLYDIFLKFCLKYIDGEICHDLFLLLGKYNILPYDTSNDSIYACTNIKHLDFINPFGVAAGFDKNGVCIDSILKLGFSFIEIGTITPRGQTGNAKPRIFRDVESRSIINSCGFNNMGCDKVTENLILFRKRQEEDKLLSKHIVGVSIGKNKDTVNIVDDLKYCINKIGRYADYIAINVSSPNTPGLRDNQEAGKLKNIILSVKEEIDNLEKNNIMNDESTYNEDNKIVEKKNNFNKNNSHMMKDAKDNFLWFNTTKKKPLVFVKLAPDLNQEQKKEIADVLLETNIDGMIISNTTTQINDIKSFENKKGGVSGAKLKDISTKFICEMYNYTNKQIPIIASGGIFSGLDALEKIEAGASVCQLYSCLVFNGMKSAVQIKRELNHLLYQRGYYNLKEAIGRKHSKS

[15] = P. aeruginosa biofilm formation inhibitors, primary screen, strain PAO1, LB-PBS medium, absorbance 600 nm (AID 1176); further: test concentration not given here; conditions: P. aeruginosa PAO1 growth/biofilm, A600, 12 h; higher = more signal
[16] = S. cerevisiae RM11-1a growth modifiers, primary screen, strain RM11-1a, OD600, basal, 24 h (AID 1177); conditions: OD600, 24 h, higher = more signal, called active from +8 up or from −8 down;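 further: cultures grown under basal conditions with no added stressor; test concentration not given here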
[17] = E. coli acrAB mutant growth effects, primary screen, E. coli filamentation inducers, strain DRC39, OD650, 24 h (AID 1178); conditions: higher = more signal, called active from +8 up or from −8 down;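 further: growth measured as culture turbidity by optical density at 650 nm; test concentration not given here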
[18] = E. coli acrAB mutant growth effects, primary screen, E. coli filamentation inducers, strain DRC39, OD650, 48 h (AID 1179);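 further: screen aims at cell division blockers that make cells filament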; conditions: E. coli DRC39 delta-acrAB growth, higher = more signal, called active from +8 up or from −8 down
[19] = RPMI8226 myeloma cell viability, profiling panel, resazurin fluorescence, basal, 24 h, PK04 Diversity Set (AID 1180); conditions: higher = more signal;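 further: RPMI8826 multiple myeloma cell line at 5000 cells per well; test concentration not given here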
[20] = biological target: E3 ubiquitin-protein ligase XIAP (Homo sapiens) (UniProt P98170); test: XIAP binders, primary screen, biophysical, small-molecule microarray, fluorescence 635 nm (AID 1181); conditions: small-molecule microarray binding, higher = more signal;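 further: score merges 667 nm emission and signal to noise over triplicate slides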
Sequence of E3 ubiquitin-protein ligase XIAP (Homo sapiens) (P98170 whole entry, looked up): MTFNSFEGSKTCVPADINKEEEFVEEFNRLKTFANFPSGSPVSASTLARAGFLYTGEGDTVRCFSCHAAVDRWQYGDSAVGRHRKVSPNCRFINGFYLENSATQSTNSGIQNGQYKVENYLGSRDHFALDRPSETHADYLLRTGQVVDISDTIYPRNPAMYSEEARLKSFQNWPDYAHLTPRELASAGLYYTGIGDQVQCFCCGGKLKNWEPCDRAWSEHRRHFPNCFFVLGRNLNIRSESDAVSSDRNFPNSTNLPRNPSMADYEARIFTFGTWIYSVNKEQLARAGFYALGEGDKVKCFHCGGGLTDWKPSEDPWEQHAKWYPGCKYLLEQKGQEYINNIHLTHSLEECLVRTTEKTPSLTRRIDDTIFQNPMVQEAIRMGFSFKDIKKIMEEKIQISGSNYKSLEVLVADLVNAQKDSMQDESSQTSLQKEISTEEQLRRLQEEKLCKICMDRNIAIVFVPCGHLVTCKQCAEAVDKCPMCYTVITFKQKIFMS

Compound | z-score [1] | z-score [2] | z-score [3] | z-score [4] | z-score [5] | z-score [6] | z-score [7] | z-score [8] | z-score [9] | z-score [10] | z-score [11] | z-score [12] | z-score [13] | composite z-score [14] | z-score [15] | z-score [16] | z-score [17] | z-score [18] | z-score [19] | composite z-score [20]
CCCCC#C[C@@H]1C=C[C@H](OC(C)=O)[C@@H](COC(C)=O)O1 | -0.0464 | -0.515 | -1.14 | -3.37 | -3.02 | -1.24 | 0.378 (inactive) | -0.746 | -2.22 | 0.451 (inactive) | 0.693 | -1.44 (inactive) | -3.24 (inactive) | -0.216 (inactive) | 0.909 (inactive) | -0.667 (inactive) | -0.233 (inactive) | -0.248 (inactive) | -1.82 | 0.474
COc1ccc(COC(=O)NN=C2C[C@@H](O)[C@@H](O)[C@@H]3[C@@H]4C(=O)N(C5CCCCC5)C(=O)[C@@H]4CC[C@H]23)cc1 | -0.574 | -1.09 | -0.543 | -1.15 | -0.733 | -0.895 | -1.69 (inactive) | 0.249 | -0.244 | 0.0299 (inactive) | -0.689 | 1.07 (inactive) | -1.15 (inactive) | 0.608 (inactive) | 1 (inactive) | 0.335 (inactive) | -0.189 (inactive) | -0.582 (inactive) | -0.363 | -0.267
CC(=O)O[C@H]1C2=CO[C@H](C)[C@H]3[C@H]4C5=C([C@H](O)[C@H]6O[C@H]6C5=O)[C@H](OC4C)[C@@]23C(=O)[C@@H]2O[C@@H]21 (stereo not given in full) | -1.7 | -0.827 | -3.46 | -3.43 | -3.37 | -3 | 0.12 (inactive) | -0.871 | -2.88 | -2.43 (inactive) | -1.75 | 0.0895 (inactive) | -4.88 (inactive) | -0.219 (inactive) | 1.09 (inactive) | -0.464 (inactive) | -0.262 (inactive) | -0.267 (inactive) | -3.5 | -0.266
CCOC(=O)CCN1C(=O)[C@H]2[C@H]3[C@H](O)[C@H](O)CC(=NOCC(C)C)[C@H]3CC[C@H]2C1=O | 0.0183 | 0.179 | -0.268 | 0.324 | -0.75 | 0.364 | 0.295 (inactive) | -0.324 | -1.03 | -0.86 (inactive) | -0.823 | 0.265 (inactive) | -0.662 (inactive) | -1.19 (inactive) | 0.246 (inactive) | 0.628 (inactive) | 0.692 (inactive) | 0.686 (inactive) | -0.876 | -0.22
CCc1cc2c(nc1CC)CCN(CCC(C)=NOC[C@H]1O[C@H](c3ccccc3)C=C[C@@H]1Oc1ccc(OC)cc1)C2 | -0.67 | 0.765 | -0.106 | -2.03 | -2.35 | 5.61 | -1.1 (inactive) | -0.0846 | 0.0581 | 0.364 (inactive) | 0.0523 | -1.75 (inactive) | 0.22 (inactive) | -3.81 (inactive) | -0.197 (inactive) | -0.409 (inactive) | -1.58 (inactive) | -1.43 (inactive) | 0.218 | -0.23
CC(CCC(=O)OC[C@H]1O[C@H](C#Cc2ccccc2)C=C[C@@H]1Oc1ccc(C)cc1)=NO[C@H](C)c1cn([C@H](CO)Cc2ccccc2)nn1 | 0.122 | -0.643 | -0.34 | -3.06 | -3.97 | 0.0151 | -1.08 (inactive) | -0.712 | -0.547 | 0.804 (inactive) | 0.151 | 0.815 (inactive) | -0.0044 (inactive) | 1.1 (inactive) | 0.463 (inactive) | 1.78 (inactive) | 0.348 (inactive) | -0.0348 (inactive) | 0.274 | 0.0191
CCO[C@H](c1cc(OC)cc([N+](=O)[O-])c1OC)[C@H](C)C=CCC(=O)OC | 1.23 | -0.629 | 0.381 | 1.02 | 0.799 | 0.879 | 0.269 (inactive) | 0.752 | -0.929 | -0.625 (inactive) | -0.0508 | -2.19 (inactive) | -1.43 (inactive) | -0.278 (inactive) | 0.18 (inactive) | 0.343 (inactive) | 0.884 (inactive) | 0.38 (inactive) | -0.622 | 0.601
CCCNC(=O)OC[C@H]1O[C@H](CCON=C(C)CCN2CCCc3nc(C)c(C)cc32)C=C[C@@H]1Oc1ccc(OC)cc1 | 0.476 | 1.43 | -0.243 | -0.878 | -1.57 | 2.15 | -1.09 (inactive) | 0.455 | 0.023 | 1.21 (inactive) | 0.691 | 0.766 (inactive) | -0.291 (inactive) | 0.0151 (inactive) | 0.9 (inactive) | -0.295 (inactive) | 0.908 (inactive) | 0.557 (inactive) | 1.46 | 0.284
CC(C)=CCCC(C)=CCON=C1C[C@@H](O)[C@@H](O)[C@@H]2[C@@H]3C(=O)N(Cc4ccccc4)C(=O)[C@@H]3CC[C@H]12 | -0.424 | 0.753 | -0.908 | -0.13 | -1.41 | 1.66 | -0.468 (inactive) | 0.394 | -0.0142 | 0.539 (inactive) | 1.17 | -2.99 (inactive) | 1.14 (inactive) | -0.88 (inactive) | 0.507 (inactive) | -1.28 (inactive) | -0.366 (inactive) | 0.167 (inactive) | 0.369 | -0.177
CO[C@H]1COC(=O)[C@@H](C)COC(=O)[C@H](COCc2ccccc2)NC(=O)CC=C[C@H]1C | 0.362 | 0.293 | 0.298 | 0.555 | 0.34 | 1.36 | -0.213 (inactive) | 0.529 | 2.5 | 0.266 (inactive) | -0.238 | -1.58 (inactive) | 0.671 (inactive) | 0.604 (inactive) | -0.543 (inactive) | 0.085 (inactive) | 1.05 (inactive) | -0.997 (inactive) | 0.267 | 0.227
COc1cccc([C@H]2Oc3ccc(OC)cc3C(=NO[C@H](C)c3cn([C@H](CO)Cc4ccccc4)nn3)[C@@H]2O)c1 | -0.16 | 0.131 | -0.489 | -0.0922 | -0.719 | -1.81 | -3.16 (inactive) | -0.0494 | -0.252 | 0.286 (inactive) | -0.26 | 0.723 (inactive) | -0.328 (inactive) | -0.755 (inactive) | 0.417 (inactive) | -1.11 (inactive) | 0.753 (inactive) | 0.571 (inactive) | 0.249 | -0.278
CCOC(=O)[C@H](CC(C)C)NC(=O)CCC1CC(OC(=O)NCc2cccc3ccccc23)CC2(CCCC(COC(=O)NCCOC)O2)O1 (stereo not given in full) | 2.3 | 0.217 | 0.442 | -0.441 | 0.643 | 1.01 | -0.356 (inactive) | -0.198 | -0.834 | 0.781 (inactive) | -0.0621 | -2.14 (inactive) | 1.35 (inactive) | -0.531 (inactive) | 0.226 (inactive) | -1.73 (inactive) | 0.521 (inactive) | -0.0291 (inactive) | 0.986 | 0.0589
CO[C@H]1COC(=O)[C@H](C)NC(=O)CC=C[C@@H](C)[C@H](OC)COC(=O)[C@@H](OCc2ccccc2)C=C[C@@H]1C | 0.0192 | 0.0912 | 0.645 | -0.144 | -0.646 | 0.00399 | -0.29 (inactive) | -0.0466 | 0.474 | 0.703 (inactive) | 1.15 | -0.479 (inactive) | 0.346 (inactive) | 0.234 (inactive) | -0.838 (inactive) | -0.462 (inactive) | 0.575 (inactive) | 0.2 (inactive) | 0.323 | -0.142
C#CCCCON=C1C[C@@H](O)[C@@H](O)[C@@H]2[C@@H]3C(=O)N(c4ccc(F)cc4F)C(=O)[C@@H]3CC[C@H]12 | 1.14 | -0.0377 | -0.123 | 0.324 | 0.116 | 0.769 | -0.229 (inactive) | -0.0797 | -1.25 | 0.705 (inactive) | 0.63 | -0.98 (inactive) | 0.475 (inactive) | -0.31 (inactive) | 0.577 (inactive) | -1.67 (inactive) | 0.335 (inactive) | 0.537 (inactive) | 0.817 | 0.199
COC(=O)CC=C[C@@H](C)[C@@H](C=NO[C@@H](C)c1cn([C@H](CO)Cc2ccccc2)nn1)NS(=O)(=O)c1ccc(C)cc1 | 0.788 | 0.521 | 1.35 | 0.56 | 0.593 | -1.24 | 0.153 (inactive) | -0.249 | -0.648 | -0.685 (inactive) | -1.21 | -0.913 (inactive) | -0.412 (inactive) | -1.16 (inactive) | -1.54 (inactive) | -2.06 (inactive) | 0.196 (inactive) | 0.364 (inactive) | -0.808 | -0.349
CO[C@H]1COC(=O)CC=C[C@H](C)[C@@H](OC)COC(=O)[C@@H](C)COC(=O)CC=C[C@@H]1C | -0.0895 | 1.19 | 0.389 | 0.242 | 0.21 | 0.429 | 0.673 (inactive) | -0.296 | 1.01 | 0.455 (inactive) | -0.0033 | -1.2 (inactive) | 0.277 (inactive) | 0.151 (inactive) | -0.92 (inactive) | -0.288 (inactive) | 0.224 (inactive) | -0.979 (inactive) | 0.721 | -0.142
